Experiment [1] has as its target Cytochrome P450 3A4 (Homo sapiens) (UniProt P08684). The experiment in a line: qHTS Assay for Inhibitors and Substrates of Cytochrome P450 3A4 (AID 884). Further: potency means the concentration at half of the fitted maximal effect; nearly all actives have a fitted effect of over 50% in size. In outline: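 Luminescent readout of luciferin produced by CYP3A4 (20 nM) dealkylation of Luciferin-PPXE, 25 uM (its KM). NADPH-driven reaction ran 60 min at RT after 10 min compound preincubation; data scaled to 57 uM ketoconazole as 100% inhibition.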
In general terms: qHTS replaces the single test concentration by a dilution series.

For experiment [2] the target is unchanged. The experiment can be described thus: qHTS Assay for Activators of Cytochrome P450 3A4 (AID 885). Further: nearly all actives have a fitted effect of over 65% in size. Put shortly: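 Human CYP3A4 dealkylates Luciferin-PPXE to luciferin, which luciferase detection converts to light. Substrate was at its KM (25uM), buffer 200mM KPO4, reaction 60 min at RT.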
Experiment [3] can be described thus: MultiTox-Fluor Cytotoxicity Assay - LYMP1-002 - Dead Cells (AID 960). Further: potency means the concentration at half of the fitted maximal effect; nearly all actives have a fitted effect of over 60% in size. In outline: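 Cells were plated, rested 5 hr, then treated with compound dilution series for 16 hr at 37 C. After adding substrate reagent and 60 min at room temperature, dead-cell protease fluorescence gave concentration-response curves fitted by the Hill equation.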
Experiment [4] has as its target Glucocorticoid receptor (Homo sapiens) (UniProt P04150). The experiment can be described thus: qHTS assay for small molecule agonists of glucocorticoid receptor signaling (AID 588532; active means well fitted curve in the direction sought with a large enough effect in the signal ratio, with a control signal flat; the % refers to the signal ratio;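 further: 100% = dexamethasone at 0.1 µM and 0% = DMSO only wells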). The following applies: HeLa MMTV-bla, beta-lactamase ratio, agonist, 18 h; hits give high values; percent of dexamethasone control, DMSO zero. In outline:
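MMTV-bla HeLa, beta-lactamase reporter; medium with 1% charcoal/dextran-stripped FBS; cpds up to 92 uM, 18 h, 37 C; CCF4 readout 460/530 nm; Hill fit → EC50, efficacy vs 0.1 uM dexamethasone = 100%.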

The target in experiment [5] is Peroxisome proliferator-activated receptor delta (Homo sapiens) (UniProt Q03181). The experiment in a line: qHTS assay for small molecule agonists of peroxisome proliferator-activated receptor delta signaling (AID 588534; calls by dose curve;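 further: 0% = DMSO basal wells and 100% = positive control agonist at 10 µM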). Put shortly: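 Agonist-mode qHTS; reporter cells, 5 hrs 37 C pre-incubation; compound titration, 18 hrs 37 C; CCF4 dye, 2 hrs RT; fluorescence read. EC50/efficacy via Hill fit.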

Experiment [6] addresses Peroxisome proliferator-activated receptor gamma (Homo sapiens) (UniProt P37231). The experiment can be described thus: qHTS assay for small molecule antagonists of peroxisome proliferator-activated receptor gamma signaling (AID 588537; active means well fitted inhibition curve with a large enough effect in the signal ratio, with a control signal flat, not every such curve was filed as active; the % refers to the signal ratio; further: potency means the concentration at half of the fitted maximal effect). Put shortly: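 Compounds are tested as concentration series for inhibition of rosiglitazone-driven (50 nM) reporter expression in GeneBLAzer PPAR-gamma-UAS-bla HEK293 cells. After 16 h at 37 C, CCF4 substrate is added for 2 h at room temperature and blue/green fluorescence is measured.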

Experiment [7] deals with Vitamin D3 receptor (Homo sapiens) (UniProt P11473). The experiment can be described thus: qHTS assay for small molecule agonists of vitamin D receptor signaling (AID 588543; calls by dose curve;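 further: 0% = DMSO basal and 100% = reference agonist control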). Put shortly: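 GeneBLAzer VDR-UAS-bla HEK293T cells in 2% charcoal-stripped FBS medium were dosed with compound titrations for 16 h at 37 °C; CCF4 β-lactamase readout (405 nm ex, 460/530 nm em). EC50 and efficacy from Hill fits, normalized to 50 nM calcitriol (100%) and DMSO (0%).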

For experiment [8], the target named is Voltage-gated inwardly rectifying potassium channel KCNH2 (Homo sapiens) (UniProt Q12809). The experiment can be described thus: qHTS Assay for Small Molecule Inhibitors of the Human hERG Channel Activity (AID 588834).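 Further: potency means the concentration at half of the fitted maximal effect; lower thallium flux fluorescence means stronger hERG block; nearly all actives have a fitted effect of over 50% in size.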 Put shortly:
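In hERG-transduced U2OS cells, dye-loaded for 1 hr at room temperature in dark, test compounds incubated 10 min at 37 °C before thallium stimulation. AC50 values derived by Hill modelling of concentration-response.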

Experiment [9] is described as follows: qHTS assay for small molecule agonists of the antioxidant response element (ARE) signaling pathway (AID 651741; active means well fitted activation curve with a large enough effect in the signal ratio; the % refers to the signal ratio; further: potency means the concentration at half of the fitted maximal effect). Put shortly:
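Reporter: beta-lactamase under ARE, stably in HepG2. Exposure: 16 h, 37 C, compounds delivered in DMSO by pin tool after 5 h cell preincubation. Readout: FRET substrate fluorescence after 2 h at RT.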

Experiment [10] in a line: qHTS assay for small molecule activators of the nuclear factor-kappa B (NF-kB) signaling pathway (AID 651749; active means well fitted activation curve with a large enough effect in the signal ratio; the % refers to the signal ratio; further: series mostly up to about 77 µM; % of control where 0% means no effect). As to conditions: NF-kB-bla ME-180 cells, beta-lactamase FRET ratio, 16 h; activation: hits give high values. In outline:
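Human ME-180 cervical cells with an NF-kB-bla construct; compounds added via 23 nL pin transfer, DMSO as vehicle; incubation 16 hr. Reporter activity measured by FRET disruption.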

The nature of experiment [11]: qHTS assay for environmental chemicals that activate the Aryl hydrocarbon Receptor (AhR) signaling pathway (AID 651777). Further: % of control where 0% means no effect; nearly all actives have a fitted effect of over 15% in size. The following applies: 1A2-DRE human hepatoma cells, luciferase, 24 h; activation: hits give high values. Put shortly: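 Induction of CYP1A2 transcription through AhR is detected by luciferase in 1A2-DRE hepatoma cells. Compounds or DMSO act for 24 hr at 37 C before a 30 min One-Glo step at room temperature.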

Experiment [12] concerns the target Peroxisome proliferator-activated receptor alpha (Homo sapiens) (UniProt Q07869). The experiment can be described thus: qHTS assay for small molecule agonists of the peroxisome proliferator-activated receptor alpha (PPARalpha) signaling pathway (AID 651778). Further: % of control where 0% means no effect. As to conditions: PathHunter PPARalpha complementation, chemiluminescence, 6 h; hits give high values. In outline: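 Cells plated at 2,000/well and held overnight at 37 C, 5% CO2, then compound added by pin tool for 6 hr; after PathHunter detection reagent and 60 min at room temperature, chemiluminescence from enzyme complementation was read.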

Experiment [13] in a line: qHTS for Inhibitors of the Functional Ribonucleoprotein Complex (vRNP) of Lassa (LASV) Arenavirus: LASV Primary Screen - GLuc reporter signal (AID 1347082; calls by dose curve; tested in HEK293 reporter line; further: series mostly up to about 57 µM; on the % scale 0 is the no-effect control and ±100 the full control effect; nearly all actives have a fitted effect of over 60% in size).
A short description of experiment [14]: qHTS for Inhibitors of the Functional Ribonucleoprotein Complex (vRNP) of Lassa (LASV) Arenavirus: Viability assay - alamar blue signal for LASV Primary Screen (AID 1347083; calls by dose curve; tested in HEK293 reporter line; further: series mostly up to about 57 µM; on the % scale 0 is the no-effect control and ±100 the full control effect; nearly all actives have a fitted effect of over 80% in size).
Experiment [15] in a line: qHTS for Inhibitors of the Functional Ribonucleoprotein Complex (vRNP) of Lymphocytic Choriomeningitis Arenaviruses (LCMV): Viability assay - alamar blue signal for LCMV Primary Screen (AID 1347085; calls by dose curve; tested in HEK293 reporter line; further: series mostly up to about 57 µM; on the % scale 0 is the no-effect control and ±100 the full control effect; nearly all actives have a fitted effect of over 80% in size).
The target of experiment [16] is Nucleoprotein (Lymphocytic choriomeningitis virus (strain Armstrong)) (UniProt P09992). The experiment can be described thus: qHTS for Inhibitors of the Functional Ribonucleoprotein Complex (vRNP) of Lymphocytic Choriomeningitis Arenaviruses (LCMV): LCMV Primary Screen - GLuc reporter signal (AID 1347086; calls by dose curve; further: series mostly up to about 57 µM; on the % scale 0 is the no-effect control and ±100 the full control effect; nearly all actives have a fitted effect of over 70% in size).
In experiment [17] the target is Alpha-galactosidase (Coffea arabica) (UniProt Q42656). The experiment in a line: Counterscreen for Glucocerebrosidase Inhibitors: qHTS Assay for Coffee Bean alpha-Galactosidase at pH 5.9 (AID 998).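 Further: plate controls were uninhibited enzyme for no effect and no-enzyme basal signal for full effect.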 In outline: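 In 50 mM citric acid pH 5.9 with 0.005% Tween-20, coffee bean enzyme hydrolyses 80 uM 4-MU alpha-D-galactopyranoside over 20 min at RT. Activity is normalized to controls; AC50 comes from Hill-modelled concentration-response data.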

A short description of experiment [18]: Inducers of the Endoplasmic Reticulum Stress Response (ERSR) in human glioma: Validation (AID 504836). Further: 0% is about no effect. Put shortly: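 Stably transfected U87-MG human glioma cells carrying a GRP78-based luminescent sensor were seeded at 1000 cells/well, pin-dosed with compounds and incubated 16 h. Luciferase reagent was then added, and end-point luminescence was read after 10 min at room temperature.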

The target in experiment [19] is Alpha-galactosidase (Coffea arabica) (UniProt Q42656). The experiment in a line: Counterscreen for Glucocerebrosidase Inhibitors: qHTS Assay for Coffee Bean alpha-Galactosidase at pH 4.5 (AID 957).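 Further: series mostly up to about 77 µM; plate controls were enzyme alone for no effect and no enzyme for full effect.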 In outline:
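Enzyme is added first (2 nM final), then compounds titrated from 0.7 nM to 77 uM, then 80 uM 4-methylumbelliferyl alpha-D-galactopyranoside; after 20 min at room temperature a pH 10 NaOH/glycine stop precedes fluorescence reading at 365/440 nm.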

Experiment [20] addresses Bile acid receptor (Homo sapiens) (UniProt Q96RI1). The experiment can be described thus: qHTS assay for small molecule agonists of farnesoid X receptor signaling (AID 588527; calls by dose curve;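 further: series mostly up to about 77 µM; 0% = vehicle basal and 100% = reference agonist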). As to conditions: HEK293T FXR-UAS-bla, beta-lactamase ratio, 16 h; activation: hits give high values. Put shortly:
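FXR-UAS-bla HEK293T cells (10% dialyzed FBS) preincubated 5-7 h at 37 C, then compounds at up to 92 uM for 16 h at 37 C. CCF4 beta-lactamase read-out after 2 h RT. Normalized to chenodeoxycholic acid (100 uM) and DMSO; Hill fit gave EC50 and efficacy.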

A short description of experiment [21]: Confirmation and Secondary Assay for Modulators of Hemoglobin Beta Chain Splicing at IVS2 654 locus (AID 910).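 Further: per-well total GFP intensity by laser scanning cytometry after 2-day treatment; % of control where 0% means no effect.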 Put shortly:
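HeLa cells stably carrying EGFP interrupted by mutant beta-globin IVS2-654 intron (CMV-driven) were treated with compound for 2 days at 37C; corrected splicing was scored as total peak GFP intensity per well (488 nm excitation, 500-520 nm emission).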

Experiment [22] is described as follows: Confirmation and Secondary Assay for Modulators of Hemoglobin Beta Chain Splicing at IVS2 705 locus (AID 930).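 Further: HeLa cells stably expressing the EGFP-705 splicing reporter; GFP fluorescence per well restored by corrected splicing of the IVS2-705 intron in EGFP; series mostly up to about 46 µM; % of control where 0% means no effect.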 Put shortly: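 Stable HeLa line with EGFP disrupted by mutant beta-globin intron 2 (705). Overnight attachment, then 2 days of compound at 37C, 5% CO2. Signal: peak GFP intensity summed over objects 5-250 µm.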
For experiment [23], the target named is Ubiquitin carboxyl-terminal hydrolase 1 (Homo sapiens) (UniProt O94782). The experiment in a line: Inhibitors of USP1/UAF1: Pilot qHTS (AID 504865).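 Further: rhodamine fluorescence freed from ubiquitin-rhodamine substrate followed over time; top concentration of the series differs between compounds; on the % scale 0 is the no-effect control and ±100 the full control effect; nearly all actives have a fitted effect of over 35% in size.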 In outline: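 USP1/UAF1 complex (1nM) preincubated with compound 15 min at room temperature, then Ub-Rho substrate (150nM final) added. Fluorescence read kinetically at 480/540 nm, 6 reads every 60 seconds. Buffer: 50mM HEPES pH 7.8, 0.5mM EDTA, 0.1 mg/ml BSA, 1mM TCEP, 0.01% Tween-20.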

The structures appear in SMILES notation. Where “and” joins values, the source holds several entries; their conditions need not be identical. Equal values may be shown once. Unmarked numbers belong to inactive results. Results filed as inconclusive are left out. Calls of active or inactive are those of the source. Unless noted, the call rests on the fitted dose curve; in most records, active means well fitted curve in the direction sought with a large enough effect; inconclusive means small, poorly fitted or top-dose-only effect, or another doubt; inactive means no such curve, though single readings can be large; an effect the other way counts as inactive or inconclusive.

Nucleoprotein (Lymphocytic choriomeningitis virus (strain Armstrong)), sequence (P09992 whole entry, looked up): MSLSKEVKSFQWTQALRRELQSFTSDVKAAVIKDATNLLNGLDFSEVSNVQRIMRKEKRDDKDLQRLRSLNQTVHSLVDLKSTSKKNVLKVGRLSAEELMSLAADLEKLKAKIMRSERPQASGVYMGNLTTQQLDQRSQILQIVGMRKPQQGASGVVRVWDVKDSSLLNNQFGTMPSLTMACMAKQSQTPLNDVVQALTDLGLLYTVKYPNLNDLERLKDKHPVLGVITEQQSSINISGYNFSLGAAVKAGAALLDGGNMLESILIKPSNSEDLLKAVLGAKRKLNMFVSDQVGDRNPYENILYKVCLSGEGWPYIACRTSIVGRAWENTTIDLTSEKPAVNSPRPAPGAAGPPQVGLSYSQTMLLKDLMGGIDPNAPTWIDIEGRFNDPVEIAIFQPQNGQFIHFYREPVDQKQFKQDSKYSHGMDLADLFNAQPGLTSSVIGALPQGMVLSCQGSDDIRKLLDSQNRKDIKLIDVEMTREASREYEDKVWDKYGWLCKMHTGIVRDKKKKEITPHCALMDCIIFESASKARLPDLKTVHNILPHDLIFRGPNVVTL
Cytochrome P450 3A4 (Homo sapiens), sequence (P08684 whole entry, looked up): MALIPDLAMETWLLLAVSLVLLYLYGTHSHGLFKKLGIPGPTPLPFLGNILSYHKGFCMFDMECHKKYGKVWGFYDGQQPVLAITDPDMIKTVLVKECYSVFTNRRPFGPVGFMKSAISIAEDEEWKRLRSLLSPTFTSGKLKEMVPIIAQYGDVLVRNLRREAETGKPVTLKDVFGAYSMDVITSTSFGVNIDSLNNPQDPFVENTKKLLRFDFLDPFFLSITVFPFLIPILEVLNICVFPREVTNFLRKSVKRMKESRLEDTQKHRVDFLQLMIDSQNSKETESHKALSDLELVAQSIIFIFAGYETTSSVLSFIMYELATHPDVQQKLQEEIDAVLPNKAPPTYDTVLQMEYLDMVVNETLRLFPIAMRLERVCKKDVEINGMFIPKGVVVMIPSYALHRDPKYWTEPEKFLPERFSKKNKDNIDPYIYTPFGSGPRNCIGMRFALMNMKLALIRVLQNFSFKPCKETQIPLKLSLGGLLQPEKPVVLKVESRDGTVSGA
Alpha-galactosidase (Coffea arabica), sequence (Q42656 whole entry, looked up): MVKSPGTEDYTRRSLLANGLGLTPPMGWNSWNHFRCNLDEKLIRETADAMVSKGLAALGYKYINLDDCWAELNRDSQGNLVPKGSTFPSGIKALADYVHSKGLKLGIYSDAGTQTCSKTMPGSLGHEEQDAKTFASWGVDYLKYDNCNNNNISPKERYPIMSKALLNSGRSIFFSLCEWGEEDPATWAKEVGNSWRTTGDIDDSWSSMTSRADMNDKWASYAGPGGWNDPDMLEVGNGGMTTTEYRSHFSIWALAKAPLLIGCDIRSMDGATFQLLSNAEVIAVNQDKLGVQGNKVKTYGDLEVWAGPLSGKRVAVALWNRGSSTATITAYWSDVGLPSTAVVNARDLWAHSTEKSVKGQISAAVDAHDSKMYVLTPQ
Peroxisome proliferator-activated receptor delta (Homo sapiens), sequence (Q03181 whole entry, looked up): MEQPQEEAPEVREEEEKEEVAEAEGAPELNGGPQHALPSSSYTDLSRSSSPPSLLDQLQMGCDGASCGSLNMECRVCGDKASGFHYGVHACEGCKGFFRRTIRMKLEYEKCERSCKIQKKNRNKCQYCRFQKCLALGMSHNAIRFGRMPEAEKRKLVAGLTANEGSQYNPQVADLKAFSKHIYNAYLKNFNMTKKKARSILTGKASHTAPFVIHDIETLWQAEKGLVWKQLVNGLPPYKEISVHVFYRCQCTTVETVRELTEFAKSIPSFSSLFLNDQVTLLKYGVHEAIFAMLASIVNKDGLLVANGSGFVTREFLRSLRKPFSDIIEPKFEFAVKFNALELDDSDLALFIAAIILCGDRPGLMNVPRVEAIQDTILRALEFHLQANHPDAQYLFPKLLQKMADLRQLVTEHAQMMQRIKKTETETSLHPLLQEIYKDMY
Peroxisome proliferator-activated receptor gamma (Homo sapiens), sequence (P37231 whole entry, looked up): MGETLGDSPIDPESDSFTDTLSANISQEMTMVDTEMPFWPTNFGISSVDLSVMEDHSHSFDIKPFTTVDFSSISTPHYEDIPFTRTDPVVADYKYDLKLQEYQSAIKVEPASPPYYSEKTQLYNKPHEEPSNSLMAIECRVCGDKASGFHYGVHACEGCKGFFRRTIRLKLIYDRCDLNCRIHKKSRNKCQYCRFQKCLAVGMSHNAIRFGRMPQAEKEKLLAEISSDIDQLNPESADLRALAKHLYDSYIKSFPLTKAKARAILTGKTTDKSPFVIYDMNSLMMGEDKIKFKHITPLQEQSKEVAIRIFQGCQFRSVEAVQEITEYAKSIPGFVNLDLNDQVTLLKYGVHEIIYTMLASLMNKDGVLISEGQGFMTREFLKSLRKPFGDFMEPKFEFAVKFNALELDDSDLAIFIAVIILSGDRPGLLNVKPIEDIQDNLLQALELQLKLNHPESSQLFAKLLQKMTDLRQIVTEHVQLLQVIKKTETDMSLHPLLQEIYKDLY
Voltage-gated inwardly rectifying potassium channel KCNH2 (Homo sapiens), sequence (Q12809 whole entry, looked up): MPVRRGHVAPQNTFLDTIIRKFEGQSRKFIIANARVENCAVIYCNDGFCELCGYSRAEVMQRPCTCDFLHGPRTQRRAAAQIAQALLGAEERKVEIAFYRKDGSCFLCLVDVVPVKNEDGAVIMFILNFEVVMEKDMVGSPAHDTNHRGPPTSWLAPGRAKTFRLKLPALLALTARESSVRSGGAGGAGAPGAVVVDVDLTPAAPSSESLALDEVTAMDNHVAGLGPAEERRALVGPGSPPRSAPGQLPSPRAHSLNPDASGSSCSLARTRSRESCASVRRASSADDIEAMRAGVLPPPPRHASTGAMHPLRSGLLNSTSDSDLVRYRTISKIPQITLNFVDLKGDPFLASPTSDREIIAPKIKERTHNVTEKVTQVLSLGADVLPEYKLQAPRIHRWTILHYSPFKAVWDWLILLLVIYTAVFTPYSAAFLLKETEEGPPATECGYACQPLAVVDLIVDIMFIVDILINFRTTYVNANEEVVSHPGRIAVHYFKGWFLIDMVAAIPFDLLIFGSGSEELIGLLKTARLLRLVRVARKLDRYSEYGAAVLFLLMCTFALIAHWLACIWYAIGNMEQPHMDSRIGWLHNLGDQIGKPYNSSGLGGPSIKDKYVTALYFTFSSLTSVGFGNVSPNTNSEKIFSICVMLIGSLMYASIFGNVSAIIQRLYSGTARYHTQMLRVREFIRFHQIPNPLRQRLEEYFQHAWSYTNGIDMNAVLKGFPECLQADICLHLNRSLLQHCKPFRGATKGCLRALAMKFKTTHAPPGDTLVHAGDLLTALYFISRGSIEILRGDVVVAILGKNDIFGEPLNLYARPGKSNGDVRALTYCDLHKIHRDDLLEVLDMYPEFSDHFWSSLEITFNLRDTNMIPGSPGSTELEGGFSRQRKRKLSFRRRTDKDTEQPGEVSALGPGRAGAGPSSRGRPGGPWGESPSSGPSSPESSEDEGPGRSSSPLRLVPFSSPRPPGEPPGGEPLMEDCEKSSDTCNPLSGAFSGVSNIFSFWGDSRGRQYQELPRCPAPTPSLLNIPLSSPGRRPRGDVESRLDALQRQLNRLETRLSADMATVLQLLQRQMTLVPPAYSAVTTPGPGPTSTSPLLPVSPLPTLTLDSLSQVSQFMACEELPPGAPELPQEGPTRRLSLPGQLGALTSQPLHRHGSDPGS
Glucocorticoid receptor (Homo sapiens), sequence (P04150 whole entry, looked up): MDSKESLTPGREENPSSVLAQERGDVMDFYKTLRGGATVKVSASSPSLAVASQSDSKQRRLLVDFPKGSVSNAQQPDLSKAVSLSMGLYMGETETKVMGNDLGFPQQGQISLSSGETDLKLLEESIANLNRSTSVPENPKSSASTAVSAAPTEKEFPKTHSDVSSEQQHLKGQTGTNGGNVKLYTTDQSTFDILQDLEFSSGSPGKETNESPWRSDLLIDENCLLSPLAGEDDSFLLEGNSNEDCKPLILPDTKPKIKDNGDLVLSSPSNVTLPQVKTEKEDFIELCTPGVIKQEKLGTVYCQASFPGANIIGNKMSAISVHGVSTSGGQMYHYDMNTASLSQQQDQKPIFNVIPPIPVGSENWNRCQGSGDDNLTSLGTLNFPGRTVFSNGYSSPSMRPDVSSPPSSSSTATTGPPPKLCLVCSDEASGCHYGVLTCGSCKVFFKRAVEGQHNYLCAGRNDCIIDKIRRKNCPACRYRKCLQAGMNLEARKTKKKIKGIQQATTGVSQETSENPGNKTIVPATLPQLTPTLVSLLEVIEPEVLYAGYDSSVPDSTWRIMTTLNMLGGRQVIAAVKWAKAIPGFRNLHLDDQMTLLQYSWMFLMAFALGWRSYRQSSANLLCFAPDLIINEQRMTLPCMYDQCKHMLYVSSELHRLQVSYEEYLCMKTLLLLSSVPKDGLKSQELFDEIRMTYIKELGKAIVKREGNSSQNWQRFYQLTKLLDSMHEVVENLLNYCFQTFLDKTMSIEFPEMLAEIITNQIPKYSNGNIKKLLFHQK
Vitamin D3 receptor (Homo sapiens), sequence (P11473 whole entry, looked up): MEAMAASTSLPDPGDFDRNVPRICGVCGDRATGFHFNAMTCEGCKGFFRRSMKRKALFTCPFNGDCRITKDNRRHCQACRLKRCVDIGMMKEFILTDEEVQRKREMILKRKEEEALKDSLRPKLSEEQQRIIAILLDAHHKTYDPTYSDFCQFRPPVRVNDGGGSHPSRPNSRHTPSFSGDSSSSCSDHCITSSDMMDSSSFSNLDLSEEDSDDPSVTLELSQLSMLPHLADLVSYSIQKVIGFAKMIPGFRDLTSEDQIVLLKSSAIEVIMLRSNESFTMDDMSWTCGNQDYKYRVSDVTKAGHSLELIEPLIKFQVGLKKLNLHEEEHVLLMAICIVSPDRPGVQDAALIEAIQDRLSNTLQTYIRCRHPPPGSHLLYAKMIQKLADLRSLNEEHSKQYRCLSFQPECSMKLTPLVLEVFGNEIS

As for `c1ccc(Nc2cccc3ccccc23)cc1`, the Potency in experiment [1] was 31.6 µM (active); in experiment [3] it was 31.6 µM (active); in [6], 39.8 µM (active) and 44.7 µM (active); in experiment [8] it was 28.2 µM (active); in [9] it was 42.2 µM (active) and 24.3 µM (active). In addition, the Potency result in experiment [2], in [5], in experiment [7], in experiment [13], in experiment [14] and in experiment [15] was “inactive” each time. Moreover, in [16], the Potency result is “inactive”. The activation is 4.55% in [4], -0.293% in [10] and 4.97% in [11]. The max response in [12] was -0.23%.

For `CC(C)[C@H](NC(=O)OCc1ccccc1)C(=O)N[C@H](C=O)Cc1ccccc1`, the compound was classed as inactive in [17] and in experiment [18]. The Potency result in experiment [13], in [14], in [15] and in experiment [16] was “inactive” in each case.

Regarding `CC(C)Cn1c(=O)n(C)c(=O)c2[nH]cnc21`, the compound was classed as inactive in experiment [17] and in experiment [18]. Moreover, the Potency entry in experiment [13], in [14], in experiment [15] and in experiment [16] was “inactive” in each case.

On to `COc1ccc(CCN(C)CCc2ccc(OC)c(OC)c2)cc1OC`, for which the compound was classed as inactive in experiment [19], in experiment [17] and in [18]. The Potency entry in experiment [13], in [14], in [15] and in [16] was “inactive” each time.

On to `CN=C(N)NCCC[C@H](N)C(=O)O`, for which the compound was called inactive in experiment [19], in [17] and in [18]. Besides, the Potency entry in experiment [13], in experiment [14], in experiment [15] and in [16] was “inactive” throughout.

For `CC1=C(/C=C/C(C)=C/C=C/C(C)=C\C=O)C(C)(C)CCC1`, the activation in experiment [20] is 25.7%. The Potency result in [5], in experiment [13], in [14], in [15] and in [16] was “inactive” in each case.

With `C=CCSSCC=C`, the Potency result in [2], in experiment [21], in experiment [23], in experiment [13], in experiment [14] and in [15] was “inactive” throughout. Besides, the Potency result in [16] was “inactive”. Further, the result in experiment [22] was inactive.
